# Among all 200,000 compounds or so, about 520 (0.26%) were called active. For the sample, actives were picked, then their nearest neighbours and some compounds at random. A number with no mark means an inactive call. No stated cut-off is given here; in the data, active means activation above about 23%; inactive means the rest.
# Target: Peroxisome proliferator-activated receptor gamma (Homo sapiens) (UniProt P37231)
# Assay: enhancers of SRC-3 binding to PPARgamma – biochemical, primary screen (AID 731);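 further: 0% = DMSO and 100% = reference agonist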
# Details: biochemical PPARgamma/SRC-3 coactivator recruitment assay; at 8 µM; stronger effect = higher value
# Chain of Peroxisome proliferator-activated receptor gamma (Homo sapiens) (P37231 whole entry, looked up): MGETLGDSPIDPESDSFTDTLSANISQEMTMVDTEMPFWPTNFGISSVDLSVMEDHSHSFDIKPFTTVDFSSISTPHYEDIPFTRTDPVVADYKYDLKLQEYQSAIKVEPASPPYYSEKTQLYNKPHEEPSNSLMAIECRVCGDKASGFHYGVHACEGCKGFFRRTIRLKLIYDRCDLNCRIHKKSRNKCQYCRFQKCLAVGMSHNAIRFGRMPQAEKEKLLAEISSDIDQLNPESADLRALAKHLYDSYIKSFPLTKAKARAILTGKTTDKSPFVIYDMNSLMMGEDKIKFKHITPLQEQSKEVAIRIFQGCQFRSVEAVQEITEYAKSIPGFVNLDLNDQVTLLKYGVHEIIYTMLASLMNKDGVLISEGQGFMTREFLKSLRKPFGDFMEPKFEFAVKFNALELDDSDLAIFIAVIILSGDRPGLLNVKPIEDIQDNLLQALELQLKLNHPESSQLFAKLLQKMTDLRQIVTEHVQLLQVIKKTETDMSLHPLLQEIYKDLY
row,SMILES,activation
1,COc1cccc(NC(=O)CN(C)CC(=O)Nc2ccc3c(c2)CCC3)c1,0.47%
2,CCOc1ccc(NC(=O)CCC(=O)n2nc(C)cc2C)cc1,19.2%
3,CC(=O)c1ccc(-n2nnnc2SCC(=O)N2CCN(C(=O)c3ccco3)CC2)cc1,0.9%
4,Cn1nnnc1SCC(=O)Nc1nc2ccccc2s1,-4.08%
5,COc1cc(C(=S)N2CCOCC2)cc(OC)c1OC(=O)c1cc([N+](=O)[O-])c(C)c([N+](=O)[O-])c1,27.4% (active)
6,Cc1ccc2[nH]c3c(=O)n(Cc4ccccn4)cnc3c2c1,8.8%
7,CCN(CC)c1ccc2c(Nc3ccccc3)c(C=O)c(=O)oc2c1,-1.59%
8,O=C(Nc1cccc(C(F)(F)F)c1)c1cnccn1,12.3%
9,CCN(/N=C/c1ccc(N(C)C)cc1)c1nc2ccccc2[nH]1,16.6%
10,CC(=O)NS(=O)(=O)c1ccc(NC(=O)C2C3C=CC(C3)C2C(=O)O)cc1 (stereo not given),0.92%
11,CCOc1ccc(CCNC(=O)CSc2cc(=O)n(C)c3ccc(Cl)cc23)cc1OCC,10.2%
12,COc1ccc(/C=N/Nc2ncnc3sc4c(c23)CCCC4)cc1O,-0.73%
13,Cc1cccc(NC(=O)c2cc([N+](=O)[O-])ccc2N2CCN(C)CC2)c1,4.61%
14,CCOC(=O)C1CCN(C(=O)Cn2cc(C#N)c3ccccc32)CC1,13.8%
15,C=CCC(CC=C)(C(N)=O)c1ccccc1,-2.8%
16,COC(=O)c1cc(C(=O)OC)cc(N2C(=O)CC(N3CCN(c4ccccc4)CC3)C2=O)c1 (stereo not given),-12.5%
17,O=C(CSc1c2c(nc3ccc(Cl)cc13)CCCC2)NCc1ccco1,31.6% (active)
18,CCc1nnc(NC(=O)Cc2cccs2)s1,0.13%
19,CCOC(=O)N1CCC(NC(=O)COc2cc(=O)n(C)c3ccccc23)CC1,-2.51%
20,CN(C)c1ccc(C(=S)N2CCN(C(=S)Nc3ccc(Cl)cc3)CC2)cc1,2.08%

row,SMILES,activation
1,O=C(O)COc1ccc(/C=N/O)cc1Br,3.92%
2,O=C(/C=C/c1ccc(Cl)cc1Cl)NCc1ccco1,-0.09%
3,COc1ccc2c(Cl)c(C(=O)NCc3ccco3)sc2c1,-2.31%
4,O=C(O)Cc1sc(-c2ccc(C(=O)O)cc2)nc1-c1ccccc1,8.03%
5,Cc1cccc(OCc2nnc(SCC(=O)N3CCN(C(=O)c4ccco4)CC3)n2C)c1C,9.2%
6,COc1ccc(N2C(=O)CC(SC(C)C)C2=O)cc1 (stereo not given),-1.07%
7,O=C(NCc1cccs1)C1CCN(S(=O)(=O)c2ccc(Cl)cc2)CC1,0.55%
8,CC(C(=O)O)n1cnc2sc3c(c2c1=O)CCCC3 (stereo not given),4.24%
9,O=C(OCc1cc(Cl)ccc1OC(F)F)c1cccnc1,0.24%
10,CCOc1cc(/C=N/NC(=O)c2ccc(CSc3nncn3C)cc2)ccc1OCC(=O)N1CCOCC1,-1.91%
11,Cn1cc(-c2ccccc2)cc(C#N)c1=O,1.51%
12,Cc1ccc(C2=NN(C(=O)COc3ncnc4ccccc34)C(c3ccco3)C2)cc1 (stereo not given),6.22%
13,C/C(=N\NS(=O)(=O)c1ccc(Cl)cc1)c1ccc(NC(=O)c2ccco2)cc1,7.63%
14,Cc1ccc(Cl)cc1NC(=O)C1CCN(S(C)(=O)=O)CC1,-1.48%
15,Cc1ccccc1NC(=O)C(C)c1ccc(-c2ccccc2)c(F)c1 (stereo not given),-1.23%
16,CC1CC(C)CN(CCC(=O)Nc2ccc3c(c2)CCC3)C1 (stereo not given),6.43%
17,O=C(/C=C/Nc1ccccc1OC(F)(F)F)C(F)(F)F,1.89%
18,COc1cc(C)c(S(=O)(=O)N2CCOCC2)c(C)c1C,-6.91%
19,Cc1cc(=O)oc(C)c1C(=O)NCCN(C)Cc1ccccc1,1.75%
20,COc1cc(OC)c(-n2cc(-c3ccc(Cl)cc3)[nH]c2=O)cc1Cl,2.05%

row,SMILES,activation
1,CCc1ccc(NC(=O)C(=O)N/N=C(\C)CC(=O)NCCOC)cc1,0.12%
2,O=C(CN1CCN(c2ncccn2)CC1)Nc1ccccc1C(F)(F)F,-0.44%
3,Cc1cccc(N2C(=O)CC(SC(N)=Nc3ccccc3)C2=O)c1 (stereo not given),-7.93%
4,CC(C)/C=N/NC(=O)c1cc(Br)ccc1O,4.98%
5,CCn1c(=O)cc(SCC(=O)NCc2ccc3c(c2)OCO3)c2ccccc21,31.8% (active)
6,O=C(Nc1ccc2c(c1)CCC2)c1ccc(Br)s1,0.47%
7,CN(C)c1nnnn1-c1ccc(Cl)cc1,-1.68%
8,COc1ccc2c(Cl)c(-c3nnco3)sc2c1,33.2% (active)
9,C/C(=C\c1ccccc1)C1NC(=O)c2c(sc3c2CCCC3)N1 (stereo not given),6.88%
10,COc1cc(NC(=O)c2cc([N+](=O)[O-])ccc2Br)ccc1NC(=O)c1ccco1,-4.35%
11,COCCn1c(Cc2cccn2C)nnc1SCC(=O)Nc1nccs1,4.15%
12,Cc1cc[n+](-c2[nH]c(=O)sc2/C=N/NC(=O)c2ccccc2[O-])cc1C,1.17%
13,CC(=O)Oc1ccc2c(C)c(CC(C)O)c(=O)oc2c1 (stereo not given),-4.46%
14,CCc1nnc(NS(=O)(=O)c2ccc(NC(=S)NC(=O)/C=C/c3cccs3)cc2)s1,22.6% (active)
15,Cc1ccc(C2C3=C(Nc4[nH]n(-c5ccccc5)c(=O)c42)c2ccccc2C3=O)cc1 (stereo not given),1.23%
16,NS(=O)(=O)c1ccc(NC(=O)COC(=O)CCc2c[nH]c3ccccc23)cc1,1.02%
17,CCN(CC(=O)NCc1cccs1)C(=O)c1ccccc1F,1.34%
18,O=C(NC(=S)Nc1cccc(-c2ccc(CO)o2)c1)c1cccs1,9.26%
19,CC(=O)c1ccc(S(=O)(=O)N2CCN(c3nc4c(C)c(C)ccc4cc3C#N)CC2)cc1,56.6% (active)
20,Cc1ccccc1-c1n[nH]c(=S)n1C,2.22%
